Each molecule was assayed on LEGO organoid PTCC (PTEN-/-; TP53-/-; CDKN2A-/-; CDKN2B-/-) (assay: bioluminescence (viable cell) signal fold change after vs before treatment, normalised to DMSO (ratio); higher = more tumour cell growth / less inhibition). Conditions: 10 µM; treatment time 6 days.
Method: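 Luc2-labelled iPSC-derived glioblastoma-like organoids (LEGOs, genotypes PT = PTEN-/-;TP53-/-, PTCC = plus CDKN2A/B-/-, PTN = plus NF1-/-) were treated with 10 uM drug for 6 days (applied every other day) at 37 C. Bioluminescence imaging was done before treatment and 2 days after the last dose. BLI signals were normalised to the DMSO control on the same day and then to the pre-treatment signal (N=3).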

Point of comparison: `CC(=O)c1c(C)c2cnc(Nc3ccc(N4CCNCC4)cn3)nc2n(C2CCCC2)c1=O.O=S(=O)(O)CCO` [Palbociclib Isethionate], bioluminescence 2.84. Against it:
- CC(C)(C)c1cc(C(C)(C)C)c(NC(=O)c2c[nH]c3ccccc3c2=O)cc1O [Ivacaftor] — lower, 0.191
- Cc1ccccc1C(OCCN(C)C)c1ccccc1.O=C(O)CC(O)(CC(=O)O)C(=O)O (centres undefined) [Orphenadrine Citrate] — lower, 2.65
- CCCCCCCCCCC[C@@H](C[C@@H]1OC(=O)[C@H]1CCCCCC)OC(=O)[C@H](CC(C)C)NC=O [Orlistat] — lower, 0.925
- CCN(CC)CC(=O)Nc1c(C)cccc1C [Xylocaine] — lower, 1.13
- CC(=O)OCC(=O)[C@@]1(O)CC[C@H]2[C@@H]3CCC4=CC(=O)C=C[C@]4(C)[C@H]3[C@@H](O)C[C@@]21C [Prednisolone-21-acetate] — lower, 1.01
- C[C@H]1C[C@@H]2[C@H]([C@@H](O)C[C@@]3(C)[C@H]2CC[C@]3(O)C(=O)CO)[C@@]2(C)C=CC(=O)C=C12 [Methylprednisolone] — lower, 0.882
- CC(C(=O)O)c1ccc(-c2ccccc2)c(F)c1 (centres undefined) [Flurbiprofen] — lower, 0.856
- N#Cc1ccc2[nH]cc(CCCCN3CCN(c4ccc5oc(C(N)=O)cc5c4)CC3)c2c1 [Vilazodone] — lower, 1.83
- NC(=O)c1ncn([C@@H]2O[C@H](CO)[C@@H](O)[C@H]2O)n1 [Ribavirin] — lower, 1.89
- CCN(CC)CCNC(=O)c1cc(Cl)c(N)cc1OC [5-Chloro-2-methoxyprocainamide] — lower, 0.329
- CN[C@H]1CC[C@@H](c2ccc(Cl)c(Cl)c2)c2ccccc21.Cl [Sertraline hydrochloride] — lower, 0.888
- CC/C(=C(/CC)c1ccc(O)cc1)c1ccc(O)cc1 [Diethylstilbestrol] — lower, 0.673
- Nc1ncn([C@H]2C[C@H](O)[C@@H](CO)O2)c(=O)n1 [Decitabine] — lower, 1.67
- CCC(CC)O[C@@H]1C=C(C(=O)O)C[C@H](N)[C@H]1NC(C)=O [Oseltamivir acid] — lower, 0.404
- CO[C@H]1/C=C/O[C@@]2(C)Oc3c(C)c(O)c4c(O)c(c(/C=N/N5CCN(C6CCCC6)CC5)c(O)c4c3C2=O)NC(=O)/C(C)=C\C=C\[C@H](C)[C@H](O)[C@@H](C)[C@@H](O)[C@@H](C)[C@H](OC(C)=O)[C@@H]1C [Rifapentine] — lower, 0.434
- Cl.OC[C@H]1NC[C@H](O)[C@@H](O)[C@H]1O [Migalastat hydrochloride] — lower, 0.51
- C[C@]12CCC3=C4CCC(=O)C=C4CC[C@H]3[C@@H]1CC[C@@]2(O)CC#N [Dienogest] — higher, 3.61
- Cc1cc(NS(=O)(=O)c2ccc(N)cc2)no1 [Sulfamethoxazole] — lower, 1.56
- Cl.Cc1ccsc1\C(=C\CCN1CCC[C@H](C1)C(O)=O)c1sccc1C [Tiagabine hydrochloride] — lower, 2.4
- CC(C)Nc1cccnc1N1CCN(C(=O)c2cc3cc(NS(C)(=O)=O)ccc3[nH]2)CC1.CS(=O)(=O)O [Delavirdine mesylate] — lower, 0.912
- COc1ccccc1OCC(O)COC(N)=O (centres undefined) [Methocarbamol] — lower, 1.84
- O=C(CCCCCCC(=O)Nc1ccccc1)NO [Vorinostat] — lower, 0.409
- C/C=C(/C)C(=O)O[C@H]1C(C)=C[C@]23C(=O)[C@@H](C=C(CO)[C@@H](O)[C@]12O)[C@H]1[C@@H](C[C@H]3C)C1(C)C [Ingenol Mebutate] — lower, 1.37
- CS(=O)(=O)CCNCc1ccc(-c2ccc3ncnc(Nc4ccc(OCc5cccc(F)c5)c(Cl)c4)c3c2)o1 [Lapatinib] — lower, 0.878
- O=C(O)c1cccnc1 [Niacin] — lower, 2.03
- CO/N=C(\C(=O)N[C@@H]1C(=O)N2C(C(=O)[O-])=C(COC(C)=O)CS[C@H]12)c1csc(N)n1.[Na+] [Cefotaxime sodium] — lower, 1.45
- Nc1nc2ccc(OC(F)(F)F)cc2s1 [Riluzole] — lower, 1.26
- CC(C)Oc1ccc(-c2nc(-c3cccc4c3CC[C@@H]4NCCO)no2)cc1C#N [Ozanimod] — lower, 0.828
- CCN1CCN(C(=O)N[C@@H](C(=O)N[C@@H]2C(=O)N3[C@@H]2SC(C)(C)[C@@H]3C(=O)[O-])c2ccccc2)C(=O)C1=O.[Na+] [Piperacillin sodium salt] — lower, 1.11
- CS(=O)(=O)c1cccc(C[C@H](NC(=O)c2c(Cl)cc3c(c2Cl)CCN(C(=O)c2ccc4ccoc4c2)C3)C(=O)O)c1 [Lifitegrast] — lower, 1.08
- O=NN(CCCl)C(=O)NC1CCCCC1 [Lomustine] — lower, 1.17
- NC(=O)c1cn(Cc2c(F)cccc2F)nn1 [Rufinamide] — lower, 2.69
- CNC(=O)c1cc(Oc2ccc(NC(=O)Nc3ccc(Cl)c(C(F)(F)F)c3)cc2)ccn1 [Sorafenib] — lower, 0.105
- CN(C)CCC[C@@]1(c2ccc(F)cc2)OCc2cc(C#N)ccc21.O=C(O)C(=O)O [Escitalopram Oxalate] — lower, 0.773
- CN1CCN2c3ncccc3Cc3ccccc3C2C1 (centres undefined) [Mirtazapine] — lower, 1.47
- CCCCCCCCCC(=O)OCCN1CCN(CCCN2c3ccccc3Sc3ccc(C(F)(F)F)cc32)CC1 [Fluphenazine decanoate] — lower, 2.63
- CCc1cc2c(cc1N1CCC(N3CCOCC3)CC1)C(C)(C)c1[nH]c3cc(C#N)ccc3c1C2=O.Cl [Alectinib hydrochloride] — lower, 0.838
- NC(CO)(CO)CO.O=C(c1ccccc1)c1ccc2n1CCC2C(=O)O (centres undefined) [Ketorolac tromethamine salt] — lower, 1.57

— the supplement of paper PMC10811239
